We go through 46 compounds from PubChem BioAssay AID1347416 (National Center for Advancing Translational Sciences (NCATS), 2020).

The whole screen tested about 4,100 compounds, of which about 1,600 (39%) were called active. Inconclusive results (about 25%) are left out. Some of the results follow. Values without a mark were called inactive. Calls follow the shape of the dose curve; as a rule, active = well fitted inhibition curve with a large enough effect; inconclusive = small, poorly fitted or top-dose-only effect; inactive = no such curve, though single readings can be large or run the other way.
% is scaled to controls: 0 for no effect and ±100 for the full control effect; potency is read from the fitted curve at half-maximal effect.

This assay is described as follows: qHTS Validation assay for Inhibitors of Plasmodium falciparum Dd2 growth in vitro. Also: nearly all actives have a fitted effect of over 70% in size. To be noted: P. falciparum Dd2 in RBCs, SYBR Green growth, 72 h; series mostly up to 28.7 µM; activity change, negative = inhibition: at the top concentration. The essentials: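 P. falciparum Dd2-infected red blood cells (2.5% hematocrit, 0.3% parasitemia) grown 72 h at 37 °C under 5% O2 with compounds in a titration, 29 uM to 0.5 nM final. Growth read as SYBR Green-1 fluorescence after ~16 h lysis; artesunate 300 nM as positive control.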
A general note: In qHTS, concentration-response curves come from the screen itself.
Turning to `CCOc1ccc(-c2nonc2NC(=O)COc2c(C)cc(C)cc2C)cc1OCC`, the “activity change, negative = inhibition” value was 3.46%.
Same read-out and setting: the result for `O=C(CC1CCN(C(=O)c2cccs2)C1)NCc1ccccc1` (stereo unspecified) reads 9.3%; that for `O=C(c1ccsc1)N1CCCCCC1c1nc(-c2cccnc2)no1` (stereo unspecified), 9.04%.
Turning to `CC(=O)Nc1ccc(CN2CCc3nc(C(C)C)nc(-c4ccc(Cl)cc4)c3CC2)cc1`, the Potency was 2.66 µM (active).
Same read-out and setting: the value for `CCCCC(=O)NC(c1ccc(C(C)C)cc1)c1ccc2cccnc2c1O` (stereo unspecified) was 7.5 µM (active).
As to `CSc1nnc2c3c4c(sc3c(=O)n(-c3ccccc3)n12)CC(C)(C)OC4`, the “activity change, negative = inhibition” value is 1.3%.
The same measure, in the same setting: the result for `CCOCCCn1c(=N)c(C(=O)NCc2cccnc2)cc2c(=O)n3ccccc3nc21` reads 35.7%; that for `COC(=O)CNC(=O)N1CCCCC1c1nc(CCOc2cccc(C)c2)no1` (stereo unspecified), 17.4%.
`O=C(c1[nH]nc2c1COc1ccccc1-2)N1CCC(Cc2nncn2CC2CC2)CC1`: the “activity change, negative = inhibition” value was -3.31%.
`Cc1ccc(C)c(-c2cc3c(=O)n(CCNC(=O)c4cccc(N(C)C)c4)ccn3n2)c1`: the “activity change, negative = inhibition” value is 0.608%.
The same measure, in the same setting: the value for `COc1ccc(-n2nc(C3CCCN(C(=O)Nc4ccccc4)C3)[nH]c2=O)cc1` (stereo unspecified) was 0%; that for `O=C(c1cc(C(F)(F)F)[nH]n1)N1CC[C@@H](c2ccc(F)cc2)[C@H](O)C1` was 10.1%.
As to `CC(C)c1nc2c(c(-c3ccc(O)cc3)n1)CCN(Cc1ccc(C(F)(F)F)cc1)CC2`, the Potency is 5.31 µM (active).
Consider `O=C(Nc1ccsc1C(=O)NC1CCCCC1)c1ccc(F)cc1`, for which the Potency is 6.68 µM (active).
As to `CCCc1cc(=O)oc2c(C)c(O)c(CN3CCCCC3)cc12`, the Potency was 3.35 µM (active).
As to `Cc1cc(C)c(S(=O)(=O)n2ccc(-c3ccc(OCCN(C)c4ccccn4)cc3)n2)c(C)c1`, the Potency was 7.5 µM (active).
On the same count and under the same terms, the value for `O=[N+]([O-])c1ccc(S(=O)(=O)N2CCn3cccc3C2c2ccc(Br)cc2)cc1` (stereo unspecified) was 5.96 µM (active); that for `CC(=O)N1CCc2cc(Br)cc(S(=O)(=O)N3CCCCCC3)c21` was 5.31 µM (active).
Consider `O=S(=O)(c1ccc(Cl)cc1)N1CCN(Cc2ccc(O)c3ncccc23)CC1`, for which the Potency was 13.3 µM (active).
With `CCn1c2c(c(=N)c3c1CCC3)CCCC2`, the Potency was 13.3 µM (active).
Same read-out and setting: the value for `COc1ccc2c(c1)C1(Nc3ccccc3-c3nc4ccccc4n31)C(=O)N2` (stereo unspecified) was 0.596 µM (active); that for `c1ccc(Nc2nc(NCc3ccco3)c3ccccc3n2)cc1` was 1.68 µM (active).
Consider `Cc1ccc(NC(=O)c2c(C)oc3ccc(O)c(CN4CCCCCC4)c23)c(C)c1`, for which the Potency was 4.73 µM (active).
As for `COc1ccc(-n2cc(CNC3CCN(C)CC3)c(-c3cccc(F)c3)n2)cc1`, the Potency is 10.6 µM (active).
Consider `CCOC(=O)c1cccc(NC(=O)CSc2cc(=O)n(C)c3ccccc23)c1`, for which the “activity change, negative = inhibition” value was 9.12%.
Turning to `CCOc1cc(C(=O)N2CCC(CC3CC(c4ccc(Cl)cc4)=NO3)(C(=O)NCC3CCCCC3)CC2)cc(OCC)c1OCC` (stereo unspecified), the Potency is 0.842 µM (active).
The same measure, in the same setting: the value for `COc1ccccc1NCc1cc(=O)oc2c(C)c(O)ccc12` was 5.96 µM (active).
`Cc1cc(C(=O)Nc2cc(C)n(Cc3ccc(Cl)cc3)n2)no1`: the “activity change, negative = inhibition” value is -24.4%.
`COc1cc2c(Nc3ccc(Br)cc3F)ncnc2cc1OCC1CCN(C)CC1`: the Potency is 5.96 µM (active).
For the compound `Cn1cc(C(=O)NCC2CN([S+](=O)([O-])c3ccccc3Cl)CC23CN(c2ccccc2)C3)cn1` (stereo unspecified), the “activity change, negative = inhibition” value is -15.3%.
On the same count and under the same terms, the value for `COc1ccccc1CCNC(=O)c1cccn1-c1nnc(N2CCCCC2)s1` was -6.38%; that for `COC[C@@H]1CN(C(=O)c2cc3ccccc3[nH]2)C[C@H]1c1ccncc1` was -20.6%.
On the same count and under the same terms, the result for `CC(Sc1nc2sccc2c(=O)n1-c1ccccc1)C(N)=O` (stereo unspecified) reads 11.5%; that for `COc1ccc(-n2nc(C3CCN(Cc4ccncc4)CC3)[nH]c2=O)cc1`, 10.1%.
Regarding `O=C(Cc1cccc(F)c1)N1CCCC(Cc2nc(C3CCOCC3)no2)C1` (stereo unspecified), the “activity change, negative = inhibition” value was -15.4%.
As to `Cc1cccc(CNC(=O)c2nnn3cc(C)[nH]c(=O)c23)c1`, the “activity change, negative = inhibition” value was 13.4%.
In the case of `COCCc1nn2c(=O)cc(COC(=O)C(c3ccccc3)c3ccccc3)nc2s1`, the Potency was 2.66 µM (active).
On the same count and under the same terms, the value for `NC(Cc1ccccc1)C(=O)N1CCC2(CC1)CN(C(=O)c1ccc(Cl)cc1)CCO2` (stereo unspecified) was 0.842 µM (active).
Take `Cc1ccccc1CNC(=O)CC1C(=O)NCCN1Cc1c(F)cccc1Cl` (stereo unspecified): the “activity change, negative = inhibition” value is 2.91%.
Consider `c1cncc(-c2nnc(-c3cccnc3)nn2)c1`, for which the “activity change, negative = inhibition” value was 189%.
Still for that read-out and setting: the result for `CC(=O)N1Cc2ccccc2CC2(CCN(CC3CCOCC3)C2)C1` (stereo unspecified) reads 12.6%.
Consider `CCC(O)c1cc2n(n1)CCN(C(=O)CN1CCOc3ccccc3C1)C2` (stereo unspecified), for which the “activity change, negative = inhibition” value was 8.38%.
On the same count and under the same terms, the result for `CCc1ccc(N2CC(c3noc(-c4nccc5ccccc45)n3)CC2=O)cc1` (stereo unspecified) reads 9.68%.
For the compound `N#C/C(=C\c1ccc(Cl)cc1)c1nc(-c2cc3ccccc3oc2=O)cs1`, the “activity change, negative = inhibition” value is 31.2%.
For `CCn1cc(C(=O)N2CCN(c3cc(Cl)ccc3C)CC2)c(=O)c2cc(S(=O)(=O)N3CCCCC3)ccc21`, the “activity change, negative = inhibition” value was 35.7%.
As for `CS(=O)(=O)N(C1CC1)C1CCOC2(CCN(C(=O)C3(c4ccccc4)CC3)CC2)C1` (stereo unspecified), the “activity change, negative = inhibition” value is 0.781%.
